Experimental data from PubChem BioAssay (EPA / NIEHS).
Records with an inconclusive call do not appear. Active and inactive are the calls of the source. How the source made its calls: active means hit-call score of the fitted dose curve at least 0.9, where 1 is the maximum; inconclusive means response in the unintended direction; inactive means score below 0.9.

Each compound was assayed on organic anion transporter (SLCO1B1), SLCO1B1 (gene 10599) (assay: CLD_SLCO1B1_6hr: CellzDirect (CLD) Gene Expression Assay for organic anion transporter (SLCO1B1) at 6 hours (AID 2283668)).
Procedure: CLD_6hr is a cell-based, multiplexed-readout assay that uses hepatocyte, a human liver primary cell, with measurements taken at 6 hours after chemical dosing in a 96-well plate.CLD_SLCO1B1_6hr is one of 16 assay component(s) measured or calculated from the CLD_6hr assay. It is designed to make measurements of mRNA induction, a form of inducible reporter, as detected with chemiluminescence signals by Quantitative Nuclease Protection Assay (qNPA) technology.Data from the assay component CLD_SLCO1B1_6hr was analyzed at the endpoint, CLD_SLCO1B1_6hr, in the positive analysis fitting direction relative to DMSO as the negative control and baseline of activity. Using a type of inducible reporter, gain-of-signal activity can be used to understand changes in the reporter gene as they relate to the gene SLCO1B1. Furthermore, this assay endpoint can be referred to as a primary readout. To generalize the intended target to other relatable targets, this assay endpoint is annotated to the transporter intended target family, where subfamily is organic anion transporter.
Human hepatocyte cultures were treated daily for two consecutive days with fresh dosing solutions containing appropriate concentrations of the 320 ToxCast chemicals (chemical identities were blinded to CellzDirect and other ToxCast collaborators), vehicle control (0.2% DMSO), and positive control inducers as summarized in Table 1. Due to the large number of treatment groups and chemicals examined, the ToxCast chemicals were divided into two groups (spanning two independent cultures of hepatocytes from separate donor preparations (Hu778: ToxCast plates 1 and 2; Hu776: ToxCast plates 3 and 4). Each preparation of human hepatocyte cultures was treated with respective vehicle control, medium only control, set of six positive controls/reference chemicals for the five hepatic receptor pathways, and a subset of eight of the ToxCast chemicals (indoxacarb, pyrithiobac-sodium, norflurazon, cyhalofop-butyl, methomyl, thiram, acetochlor, and propiconazole). These replicate data, coupled with internal replicates designed within the blinded ToxCast chemical library, provided additional data to evaluate interindividual differences between hepatocyte preparations and their potential impact on chemical profiles.Cell morphology and integrity were evaluated using phase-contrast microscopy as an indicator of hepatocyte cell health (Tyson & Green, 1987). Cultures for each treatment group (i.e., media, vehicle [0.2% DMSO], positive control inducers [multiple concentrations], and the ToxCast chemicals [multiple concentrations]) were observed and cell morphology was assessed relative to vehicle control cultures at each harvest time point (0, 6, 24, or 48 h). […] Images were evaluated at the conclusion of the study to assess changes in cell integrity and account for the effects of chemical exposure on uncharacteristic changes in concentration-dependent gene expression profiles. The results from these determinations of apparent cytotoxicity were annotated (yes/no) alongside the corresponding qNPA data for reference.At the conclusion of each treatment period, hepatocyte cultures (96-well) were washed with 1 volume of HBSS, lysed by addition of 25 ul ArrayPlate lysis buffer (HTG, Tucson, AZ), and 70 ul/well of Denaturation Oil, denatured by incubation at 95C for 10 min, and frozen at approximately -70C until analysis by nuclease protection assay (qNPA) (Roberts et al., 2007). For qNPA analysis, cell lysates were thawed at 50C for approximately 30 min, qNPA probes were added, and samples were incubated at 95C for 10 min to begin the detection process by denaturing the target RNA, dissociating the duplexes and secondary structure hybridization. At the conclusion of the hybridization period, S1 nuclease reagent was added to each sample to digest all nonprotected nucleotides at 50C for 60-90 min. […]

| SMILES | outcome |
| --- | --- |
| CCOc1nc(F)cc2nc(S(=O)(=O)Nc3c(Cl)cccc3Cl)nn12 | inactive |
| Nc1c(Cl)c(F)nc(OCC(=O)O)c1Cl | inactive |
| CCNC(=O)NC(=O)C(C#N)=NOC | inactive |
| CCCN(CC)CC1COC2(CCC(C(C)(C)C)CC2)O1 (stereo not drawn) | inactive |
| CC(C)N1C(=O)c2ccccc2NS1(=O)=O | inactive |
| CC1(C)C(C=C(Cl)Cl)C1C(=O)OC(C#N)c1cccc(Oc2ccccc2)c1 (stereo not drawn) | inactive |
| CCOP(=O)(OCC)Oc1nc(Cl)c(Cl)cc1Cl | inactive |
| CCN(CC)c1nc(C)cc(OP(=S)(OC)OC)n1 | inactive |
| O=P(O)(O)CCCl | inactive |
| CCOC(=O)C(C)OC(=O)c1cc(Oc2ccc(C(F)(F)F)cc2Cl)ccc1[N+](=O)[O-] (stereo not drawn) | inactive |
| CN=C=S | inactive |
| OC(c1ccc(Cl)cc1)(c1ccc(Cl)cc1)C(Cl)(Cl)Cl | inactive |
| Cc1ccc(N=CN(C)C=Nc2ccc(C)cc2C)c(C)c1 | inactive |
| Clc1nc(Cl)nc(Nc2ccccc2Cl)n1 | inactive |
| CCCCC(O)(Cn1cncn1)c1ccc(Cl)cc1Cl (stereo not drawn) | inactive |
| CCCCC(C#N)(Cn1cncn1)c1ccc(Cl)cc1 (stereo not drawn) | inactive |
| CC(C)C1(C)N=C(c2ncccc2C(=O)O)NC1=O (stereo not drawn) | inactive |

| SMILES | outcome |
| --- | --- |
| CC1(C)CCC(=Cc2ccc(Cl)cc2)C1(O)Cn1cncn1 (stereo not drawn) | inactive |
| COP(=O)(OC)O/C(C)=C/C(=O)N(C)C | inactive |
| CCCCOCN(C(=O)CCl)c1c(CC)cccc1CC | inactive |
| COC(=O)c1c(C(F)F)nc(C(F)(F)F)c(C2=NCCS2)c1CC(C)C | inactive |
| COCc1cnc(C2=NC(C)(C(C)C)C(=O)N2)c(C(=O)O)c1 (stereo not drawn) | inactive |
| CSC(=O)c1c(C(F)F)nc(C(F)(F)F)c(C(=O)SC)c1CC(C)C | inactive |
| CCCC(=NOCC)C1=C(O)CC(CC(C)SCC)CC1=O (stereo not drawn) | inactive |
| COc1cc(OC)nc(NC(=O)NS(=O)(=O)c2ncccc2OCC(F)(F)F)n1 | inactive |
| COCC(=O)N(c1c(C)cccc1C)C(C)C(=O)OC (stereo not drawn) | inactive |
| COCC(C)N(C(=O)CCl)c1c(C)csc1C (stereo not drawn) | inactive |
| N#Cc1c(Cl)cccc1Cl | inactive |
| Clc1cccc(C(Cl)(Cl)Cl)n1 | inactive |
| CO/N=C(/C1=NOCCO1)c1ccccc1Oc1ncnc(Oc2ccccc2Cl)c1F | inactive |
| C=CCOC(=O)C(C)(C)OC(=O)c1cc(-n2c(=O)cc(C(F)(F)F)n(C)c2=O)ccc1Cl | inactive |
| O=c1n(Cl)c(=O)n(Cl)c(=O)n1Cl | inactive |
| CS(=O)(=O)c1cc(C(F)(F)F)ccc1C(=O)c1cnoc1C1CC1 | inactive |
